# Measured values as given in PubChem BioAssay AID652017 (The Scripps Research Institute Molecular Screening Center, 2013).
# Hit rate of the full screen: of about 370,000 compounds, about 3,800 (1%) were called active. Cut-off read from the data, not from the text of the source: active = activation above about 7.8%; inactive = the rest. Many of the other results were omitted from the sample, so actives are more common in it than they were.
# Assay: SMARCA2 (BRM) function activators, primary screen, cell-based, luminescence, high throughput (AID 652017);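 note: 0% = vehicle wells and 100% = reference activator wells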
# Settings: MG213 cells, MMTV-luciferase reporter, dexamethasone, overnight; at 9.1 µM; hits give high values
row,Structure (SMILES),activation
1,Cc1ccc(NC(=O)c2cc3ccccc3o2)cc1,8.36% (active)
2,CCCCn1nc(C(=O)Nc2cccc(C(=O)NC3CC3)c2)c2ccccc2c1=O,1.35% (inactive)
3,COP(=O)(O)CNC(=O)OCc1ccccc1,-0.59% (inactive)
4,Cn1cccc1C(=O)Nc1nccs1,1.12% (inactive)
5,Cc1ccc(-n2c(SCC(=O)Nc3ccc(S(=O)(=O)Nc4nccs4)cc3)nnc2-c2ccncc2)cc1,-0.03% (inactive)
6,C/C(=N\NC(=S)NCc1ccccc1)C1CCCCC1,1.15% (inactive)
7,O=Cc1ccc(OCc2cn3ccccc3n2)cc1,-6.54% (inactive)
8,O=C(Cn1c(=O)sc2ccccc21)Nc1ccc2c(c1)OCCO2,-0.22% (inactive)
9,COc1ccccc1OCC(=O)OCc1cc(-c2ccco2)on1,1.73% (inactive)
10,O=C1/C(=C\c2ccc([N+](=O)[O-])cc2)CS(=O)(=O)C/C1=C/c1ccc([N+](=O)[O-])cc1,16.5% (active)
11,Cc1ccccc1CN1CCCCC(NC(=O)Nc2ccccc2F)C1=O (configuration not stated),-2.59% (inactive)
12,O=C(COC(=O)C1CC2C=CC1C2)Nc1ccccc1 (configuration not stated),-3.49% (inactive)
13,CC(=O)c1cc(-c2ccc3ccccc3c2)c(=O)n2c1CCC2,-0.02% (inactive)
14,Cc1ccc(N/C=C/C(=O)c2ccccc2)cc1C,14.5% (active)
15,CCC(CO)Nc1cccc2c1S(=O)(=O)N(Cc1cn(Cc3ccccc3C(F)(F)F)nn1)Cc1ccccc1O2 (configuration not stated),-1.93% (inactive)
16,COc1ccccc1CNS(=O)(=O)c1c(C)[nH]c(C)c1C(=O)N1CCCCC1,3.15% (inactive)
17,Cc1cccc(NC(=O)C[C@H]2CC[C@H]3[C@@H](COc4ccc(NC(=O)Nc5ccccc5)cc4C(=O)N3C)O2)c1,2.72% (inactive)
18,Cn1c(-c2ccc(C(F)(F)F)cc2)cc2onc(-c3ccccc3)c2c1=O,5.26% (inactive)
19,CC1(C)CC(=O)C=C(NCCCNC2CCCCC2)C1,10.6% (active)

row,Structure (SMILES),activation
1,N#C/C=C1\Sc2ccccc2C(=O)N1CC(=O)N1CCN(S(=O)(=O)c2ccccc2)CC1,6.51% (inactive)
2,COc1ccc2oc(N)c(C=O)c(=O)c2c1,0.14% (inactive)
3,O=C(CSc1nnc(-c2ccccn2)n1-c1ccccc1)Nc1ccc2cn[nH]c2c1,0.38% (inactive)
4,O=C(NC1CCC1)c1ccc(C#CC2CC2)cn1,1.34% (inactive)
5,Cc1ccc(NC(=S)N2CCN(c3ncccn3)CC2)cc1C,2.65% (inactive)
6,O=S(=O)(Cc1nnnn1-c1ccccc1)c1ccccc1,3.47% (inactive)
7,COC(=O)c1cc(S(=O)(=O)N2CCN(C(=O)C3CCCO3)CC2)cn1C (configuration not stated),-1.22% (inactive)
8,O=C(Cn1[nH]c(=O)c2ccccc2c1=O)Nc1cccc(-c2nnc3n2CCCCC3)c1,-0.49% (inactive)
9,CC(OC(=O)CNC(=O)c1ccco1)C(=O)Nc1ccc(Cl)cn1 (configuration not stated),-2.28% (inactive)
10,O=C(CCNS(=O)(=O)c1ccccc1)NCCCc1ccccc1,-1.66% (inactive)
11,O=CNc1cc(-c2ccc(C(=O)N3CCOCC3)cc2)cn2c(-c3ccc(F)cc3)cnc12,-2.13% (inactive)
12,COc1cc(OC)cc(-c2cc3ccc(F)cc3cn2)c1,7.74% (inactive)
13,Cc1ccccc1NC(=O)COC(=O)c1ccc(Sc2ncn[nH]2)c([N+](=O)[O-])c1,-3.59% (inactive)
14,CN(CCc1ccccc1)C(=O)Cn1nc(-c2ccccc2)ccc1=O,-2.33% (inactive)
15,Cc1ccnc(Nc2nc3ccccc3s2)n1,10.6% (active)
16,CC(C)Cc1nnc(NC(=O)CCC(=O)Nc2ccc3cn[nH]c3c2)s1,-4% (inactive)
17,Cc1cccc(C)c1NC(=S)N(Cc1cccnc1)Cc1ccccc1Cl,-5.44% (inactive)
18,COCC(=O)N[C@@H]1C[C@@H]2O[C@@H](CO)CC[C@@H]2O[C@@H]1CCc1ccc(-c2ccccc2)cc1,0.63% (inactive)
19,CC(=O)c1ccc(NC(=O)c2sc3nc4n(c(=O)c3c2C)CCCCC4)cc1,9.72% (active)

row,Structure (SMILES),activation
1,Cn1nc(C(F)(F)F)c2cc(NC(=O)OCC(C)(C)C)sc21,7.24% (inactive)
2,CC(CCN1CCC(C(O)(c2ccccc2)c2ccccc2)CC1)Oc1ccc(Cl)cc1 (configuration not stated),-5.29% (inactive)
3,O=C(COC(=O)c1cccnc1Cl)NC12CC3CC(CC(C3)C1)C2,-0.27% (inactive)
4,CC(C)c1ccc(S(=O)(=O)NC2CCCC2)cc1,-1.52% (inactive)
5,CCOC(=O)C1=C(C)NC2=C(C(=O)CC(C)(C)C2)C1c1ccc2c(c1)OCO2 (configuration not stated),-5.79% (inactive)
6,N#Cc1ccc(OC[C@@H](O)CN2CCC(C(O)(c3ccccc3)c3ccccc3)CC2)c(F)c1,1.41% (inactive)
7,Fc1ccc(/C=N/Nc2nc(-c3cccnc3)nc3ccccc23)cc1,11.3% (active)
8,COC(=O)c1cccc(Cn2ccc3ccc(-c4ccc5ccn(C(=O)c6ccccc6C)c5c4)cc32)c1,-2.21% (inactive)
9,Cc1ccc(OCc2nnc(SC/C=C/c3ccccc3)n2Cc2ccco2)cc1,-4.07% (inactive)
10,O=C(NC1CCCC1)C1CSCCS(=O)(=O)N1Cc1ccccc1 (configuration not stated),-0.49% (inactive)
11,Cc1ccc(C)c(C(C)NC(=O)C2CCCO2)c1 (configuration not stated),-1.74% (inactive)
12,O=[N+]([O-])c1ccc2c(c1)Nc1nc3ccccc3nc1N2,15.2% (active)
13,COC(=O)[C@]12C[C@H](CC(=O)NCc3ccccc3)C(=O)N(CCc3ccc(OC)c(OC)c3)C1=C[C@H](C(C)(C)C)O[C@@H]2C,-3.03% (inactive)
14,CN1C(=O)c2cc(NS(C)(=O)=O)ccc2OC[C@@H]2O[C@@H](CC(=O)NCc3ccc(-c4ccccc4)cc3)CC[C@H]21,0.34% (inactive)
15,COc1ccc2c(c1)CN1CN(CCc3ccccc3)S(=O)(=O)CC21 (configuration not stated),5.9% (inactive)
16,COc1cccc(CNC(=O)C2CCCN(c3nc4ccccc4o3)C2)c1OC (configuration not stated),-3.99% (inactive)
17,Cc1c(C(C)c2ccccc2O)[nH]c2ccccc12 (configuration not stated),-2.39% (inactive)
18,CCOC(=O)[C@@]12CCC3=C1N(CCC3)C(=O)[C@H](CC(=O)N1CCN(C(=O)c3ccco3)CC1)C2,-0.99% (inactive)
19,COc1ccccc1OCC(=O)O/N=C(\N)c1ccccn1,8.43% (active)
